High-throughput results deposited in PubChem by Buhrlage Lab, Dana-Farber Cancer Institute and Novartis Institutes for BioMedical Research (Cambridge, Mass).
This is a sample that favours compounds with a hit; in the whole collection about 14% have one here.
USP28 inh: inhibitors of human USP28 deubiquitinase; Q96RU2; purified USP28, Ub-rhodamine cleavage fluorescence, 30 min; inhibition, % at 25 µM; actives 3% (n = 47,000); AID 1645857
USP17 block: blocks human USP17 ubiquitin-rhodamine cleavage. A8MUK1. purified USP17, Ub-rhodamine cleavage fluorescence, 3 h. inhibition, % at 50 µM. actives 6.5% (n = 47,000)
Target sequence (A8MUK1 whole entry, looked up): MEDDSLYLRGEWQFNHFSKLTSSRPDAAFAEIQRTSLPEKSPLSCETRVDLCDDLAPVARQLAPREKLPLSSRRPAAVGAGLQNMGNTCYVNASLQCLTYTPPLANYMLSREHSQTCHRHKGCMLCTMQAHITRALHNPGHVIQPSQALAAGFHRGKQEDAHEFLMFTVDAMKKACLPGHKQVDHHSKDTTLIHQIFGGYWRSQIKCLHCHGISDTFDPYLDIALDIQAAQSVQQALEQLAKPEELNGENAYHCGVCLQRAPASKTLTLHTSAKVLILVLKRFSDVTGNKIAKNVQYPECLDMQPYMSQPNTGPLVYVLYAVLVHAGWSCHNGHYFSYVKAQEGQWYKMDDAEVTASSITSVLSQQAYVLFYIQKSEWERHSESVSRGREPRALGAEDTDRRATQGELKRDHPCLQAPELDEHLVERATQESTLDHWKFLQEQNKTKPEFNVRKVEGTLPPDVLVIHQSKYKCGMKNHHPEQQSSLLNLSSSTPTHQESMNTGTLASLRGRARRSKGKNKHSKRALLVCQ
USP30 block: blocks human USP30 ubiquitin-rhodamine cleavage; Q70CQ3; inhibition, % at 25 µM; actives 5.3% (n = 47,000); purified USP30, Ub-rhodamine cleavage fluorescence
USP8 block: inhibitors of human USP8 deubiquitinase. P40818. purified USP8, Ub-rhodamine cleavage fluorescence, 30 min. inhibition, % at 20 µM. actives 4.2% (n = 47,000)
USP10 inh: blocks human USP10 ubiquitin-rhodamine cleavage. Q14694. purified USP10, Ub-rhodamine fluorescence, 60 min. inhibition, % at 20 µM. actives 1.1% (n = 47,000). AID 1645856
An asterisk follows results filed as active; i = inactive; . = not tested or not shown. No stated cut-off is given here; in the data, active means inhibition above about 30%; inactive means the rest.

SMILES	USP28 inh	USP17 block	USP30 block	USP8 block	USP10 inh
O=C(Cn1cc(C(=O)c2ccc(F)cc2)c(=O)c2ccccc21)Nc1ccc2c(c1)OCO2	12	12	42*	71*	47*
CN(C)S(=O)(=O)c1ccc(C(=O)Nc2sccc2C#N)cc1	-23	-7	-90	-12	-8
O=S1(=O)CCN2C(c3ccc4c(c3)CCCC4)=CSC2=N1	27	20	18	12	1
COc1ccc(-c2cc(C(=O)N3CCN(c4ccccn4)CC3)[nH]n2)cc1	21	46*	11	14	4
Cc1ccc(N=Cc2sc(O)c3ccccc23)c(C)c1	-243	-178	i	-292	-10
O=C(COc1cccc(F)c1)NC(Cc1ccccc1)c1nc2ccccc2[nH]1 (centres undefined)	-2	46*	11	73*	-3
COc1cnc(CSc2nccc(C)n2)cc1OCC(=O)Nc1cc(C)ccc1C	14	1	24	-4	-3
O=C(COc1ncnc2sc3c(c12)CCCC3)Nc1ccc2c(c1)OCO2	-21	11	-103	30	31*
COc1ccc(C(=O)Nc2ncc3c(n2)CC(c2ccc(OC)c(OC)c2)CC3=O)cc1 (centres undefined)	-11	8	-4	-11	-3
Cn1c(SCC(=O)Nc2ccc3c(c2)OCCO3)nnc1-c1ccncc1	39*	5	21	22	0
O=C(CN1C(=O)c2ccccc2C1=O)Nc1nc(-c2ccc(Br)cc2)cs1	32*	7	47*	7	21
O=C(CN1CCCCCC1)Nc1cc([N+](=O)[O-])ccc1Cl	21	45*	28	-69	4
NC(=O)C1CCN(C(=O)c2nnn(-c3ccc(OC(F)(F)F)cc3)n2)CC1	0	-2	12	-3	0
c1ccc(-c2cnc([C@@H]3COCCN3C3CCNCC3)[nH]2)cc1	.	6	.	4	2
Cc1cc(C(=O)N2C[C@H]3C[C@H]4[C@](C2)(CN(CC(=O)N(C)C)S4(=O)=O)O3)no1	-6	0	-4	0	0
CCOc1cccc(C(=O)Nc2nc(-c3ccc(OCC)c(OC)c3)ns2)c1	4	18	6	-7	-4
Cn1c(=O)[nH]c(=O)c2c1nc1n(CCc3ccccc3)c(-c3ccccc3)cn21	5	54*	50*	-23	4
COc1ccc(-c2cc(C(=O)N3CCn4nc(C)nc4C3)[nH]n2)cc1	-8	-12	-26	-4	-5
CN1CC2(COc3ccccc31)CN(S(=O)(=O)c1ccc3ncsc3c1)CCO2 (centres undefined)	3	-1	12	10	3
CC(=O)NC(Cc1cccc(C)c1)C(=O)NC1CCN(c2nc(C)cc(C)n2)CC1 (centres undefined)	8	13	16	22	-4
CN1C(=O)Cc2cc(S(=O)(=O)N3CCC(c4ccncc4)CC3)ccc21	-12	39*	22	16	2
CC(C)(C)C(=O)C1C2C(=O)N(Cc3ccccc3)C(=O)C2C2c3ccccc3C=CN12 (centres undefined)	-12	56*	-95	81*	-6
O=C(CSc1nnc(C2CC2)n1Cc1ccccc1)Nc1ccc(N2CCCC2=O)cc1	16	44*	29	17	1
COc1ccc(-c2nccn3cc(C(=O)N4CCN(C)CC4)nc23)cc1	2	0	18	13	-4
COc1ccc(-c2nn3c(N4CCN(c5ccccn5)CC4)cc(C)nc3c2C)cc1	.	84*	.	3	1
SMILES	USP28 inh	USP17 block	USP30 block	USP8 block	USP10 inh
COc1ccc(CNC(=O)c2ncoc2-c2cccc(C)c2)cc1OC	-15	-11	-24	-25	-4
O=c1[nH]c(C2CCN(S(=O)(=O)c3ccc(S(=O)(=O)NC4CCCCC4)cc3)CC2)nc2c1nnn2Cc1c(Cl)cccc1Cl	49*	10	50*	40*	42*
COc1ccc([N+](=O)[O-])cc1NC(=O)COC(=O)c1ccc2[nH]c3c(c2c1)CCCC3	63*	71*	60*	60*	50*
O=C(CCc1nnc2n(Cc3ccc(F)cc3)c(=O)c3ccccc3n12)N1CCN(c2ccccn2)CC1	20	21	53*	5	6
Cc1sc2nc(-c3cccnc3)nc(NCCCN3CCOCC3)c2c1C	4	33*	21	-30	-5
CCN1CCc2nc(-c3ccccc3)n(CC(=O)N3CCOc4ccc(C)cc43)c(=O)c2C1	0	14	-43	59*	-5
CC1(C)Cc2c(sc3nc(SCc4ccccc4)nc(SCC(=O)Nc4ccccc4)c23)CO1	-2	-7	4	-13	0
COC(=O)c1ccc(C(=O)Nc2ccc3sccc3c2)cc1	8	23	27	31*	6
Cn1nc(-c2nc(-c3ccccc3F)no2)c2c1CCN(C(=O)c1cccc(Cl)c1)C2	18	18	21	23	3
Cn1cccc(C(=O)N2CCc3nc(NC(=O)C4CC4)sc3C2)c1=O	2	16	-44	-3	0
Clc1ccccc1-c1nc2ccccc2c2nncn12	10	12	26	25	0
COc1ccc(-c2nc(Cn3nnc(-c4nc(-c5ccccc5C)no4)c3C)c(C)o2)cc1	-50	-50	-187	-43	-12
CCN1C(=O)[C@H]2CN(CC(C)C)C[C@H]2C12CCN(C(=O)Nc1ccc(F)cc1)CC2	-7	-23	-10	-67	-3
Cc1ccc(-c2nn3c(N4CCCC4)cc(C)nc3c2C)cc1	-5	22	-3	-2	-2
CCn1cc(SCC(=O)NCCc2ccc(OC)c(OC)c2)c2ccccc21	-2	-14	-3	-2	-1
Cc1oc(-c2ccccc2)nc1Cn1nnc(-c2nc(-c3ccc(F)cc3)no2)c1C	-6	3	-54	-7	6
O=S1(=O)NC(=NCCc2ccc(Cl)cc2Cl)c2ccccc21	5	58*	22	19	7
Cc1ccc2nc(N3CC(C(=O)N4CCC(O)CC4)C3)sc2c1	.	-4	.	5	0
CC(OC(=O)c1ccc2c(c1)OCO2)C(=O)NCC1CCCCC1 (centres undefined)	27	54*	54*	24	2
CN(C)C(=O)C1Cn2ccnc2C2(CCN(C(=O)NC3CCCC3)CC2)O1 (centres undefined)	-3	-2	-12	-6	0
CCn1c(CN2CCc3ccccc3C2)nc2cc(S(=O)(=O)N(C)C)ccc21	5	34*	-42	79*	-5
O=C(c1ccc2ccccc2n1)N1CCCCC1c1ccn2ccnc2n1 (centres undefined)	-7	-2	-7	-2	-1
CC(C)C(=O)N1CCc2cc(-c3csc(NC(=O)CN4CCCCC4)n3)ccc21	-14	-13	-57	-61	-10
Cc1cc(C)c(C#N)c(N2CCN(S(=O)(=O)Cc3ccccc3)CC2)n1	3	45*	22	1	5
COc1cccc(NC(=O)c2nn(-c3cccc(F)c3)c(OC)cc2=O)c1	11	5	9	21	-1
